KDM5B inh = KDM5B demethylase inhibition | Q9UGL1 | KDM5B demethylase, FDH-coupled NADH fluorescence (FDH is formaldehyde dehydrogenase) | Potency, µM (doses to about 57.7 µM), actives largely listed as inhibitors | actives 2.6% (n = 220,000); further: potency means the concentration at half of the fitted maximal effect; 0% is about no effect; nearly all actives have a fitted effect of over 70% in size
Target sequence (Q9UGL1 whole entry, looked up): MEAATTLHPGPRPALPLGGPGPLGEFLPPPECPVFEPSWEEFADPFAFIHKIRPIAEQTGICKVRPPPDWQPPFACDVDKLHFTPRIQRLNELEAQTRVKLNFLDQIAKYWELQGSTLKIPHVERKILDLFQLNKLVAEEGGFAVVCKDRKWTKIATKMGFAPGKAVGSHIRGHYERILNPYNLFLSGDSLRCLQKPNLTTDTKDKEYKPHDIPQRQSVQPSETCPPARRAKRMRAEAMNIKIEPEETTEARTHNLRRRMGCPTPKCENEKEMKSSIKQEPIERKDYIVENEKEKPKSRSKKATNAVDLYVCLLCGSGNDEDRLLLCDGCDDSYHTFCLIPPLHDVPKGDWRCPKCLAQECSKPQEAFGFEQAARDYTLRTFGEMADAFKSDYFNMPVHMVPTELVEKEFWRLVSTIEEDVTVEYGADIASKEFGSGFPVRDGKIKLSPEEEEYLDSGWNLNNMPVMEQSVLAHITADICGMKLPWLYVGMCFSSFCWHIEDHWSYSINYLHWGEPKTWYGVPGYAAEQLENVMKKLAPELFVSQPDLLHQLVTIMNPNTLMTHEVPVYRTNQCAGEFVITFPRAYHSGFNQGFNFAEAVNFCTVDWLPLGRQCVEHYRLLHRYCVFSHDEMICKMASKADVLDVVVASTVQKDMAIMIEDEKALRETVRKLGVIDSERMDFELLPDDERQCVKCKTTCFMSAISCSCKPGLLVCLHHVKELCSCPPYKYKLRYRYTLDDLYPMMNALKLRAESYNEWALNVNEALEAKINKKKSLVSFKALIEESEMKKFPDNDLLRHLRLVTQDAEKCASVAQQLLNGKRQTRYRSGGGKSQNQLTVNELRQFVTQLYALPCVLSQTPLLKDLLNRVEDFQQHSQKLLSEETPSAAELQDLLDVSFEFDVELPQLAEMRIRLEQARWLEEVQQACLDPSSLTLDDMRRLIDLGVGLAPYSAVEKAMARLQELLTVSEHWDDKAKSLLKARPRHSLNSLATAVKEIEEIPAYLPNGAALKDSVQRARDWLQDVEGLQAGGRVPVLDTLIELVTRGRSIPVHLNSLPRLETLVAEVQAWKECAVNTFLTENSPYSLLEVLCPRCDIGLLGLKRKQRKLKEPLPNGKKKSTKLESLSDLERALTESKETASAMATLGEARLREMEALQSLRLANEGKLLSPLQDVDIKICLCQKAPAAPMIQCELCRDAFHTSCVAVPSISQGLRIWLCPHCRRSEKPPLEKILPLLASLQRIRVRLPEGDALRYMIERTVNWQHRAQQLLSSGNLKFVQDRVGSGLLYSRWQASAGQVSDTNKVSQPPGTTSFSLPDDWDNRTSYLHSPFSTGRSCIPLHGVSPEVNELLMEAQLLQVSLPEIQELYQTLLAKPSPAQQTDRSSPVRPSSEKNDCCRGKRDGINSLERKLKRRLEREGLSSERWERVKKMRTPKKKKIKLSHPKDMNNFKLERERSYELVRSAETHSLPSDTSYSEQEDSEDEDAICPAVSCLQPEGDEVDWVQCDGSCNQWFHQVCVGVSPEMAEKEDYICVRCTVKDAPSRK
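Here, H3K4me3 peptide (12.5 µM in substrate mix) is demethylated by KDM5BΔAP, 200 nM final, after 10 min compound exposure. Formaldehyde product is coupled through FDH (0.25 U/mL in mix) to NADH fluorescence; 30-min ΔRFU feeds dose-response curves.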
IP6K1 inh = inhibitors of human IP6K1; Q92551; IP6K1 kinase, ADP-Glo luminescence, 2 h; stronger effect = lower value; activity change, % (series mostly up to about 58 µM); actives 0.81% (n = 140,000); AID 1645851; in the data active means activity change below about -25%; further: on the % scale 0 is the no-effect control and ±100 the full control effect
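ADP-Glo luminescence measures ADP made by human IP6K1 during a 2 h RT reaction with ATP/IP6 (mix at 1.3 mM/130 uM); top library doses 57.5 and 19.1 uM final.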
SNCA viab count = cell viability loss counter-screen | HEK-293-SNCA-luc viability, GF-AFC fluorescence, 24 h | Potency, µM (titrated, usually from 57.1 µM), for the others: at the top dose activity change, negative = cytotoxicity, actives largely listed as cytotoxic | actives 0.12% (n = 150,000) | AID 1671193;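 further: potency means the concentration at half of the fitted maximal effect; 0% = DMSO-treated cells and -100% = medium-only wells without cells; nearly all actives have a fitted effect of over 30% in size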
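Cytotoxicity counterscreen: after 24 h compound treatment of genome-edited SNCA-luciferase HEK-293 cells, live-cell protease substrate GF-AFC read by fluorescence after 30 min; activity scaled between DMSO (0%) and medium-only (-100%), curves Hill-fitted.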
SNCA expr inh = SNCA gene expression inhibition; HEK-293 SNCA-luciferase knock-in, luminescence, 24 h; Potency, µM (top dose mostly 57.2 µM), inactives show at the highest dose activity change, negative = inhibition, most hits filed as inhibitors; actives 0.17% (n = 140,000);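 further: potency means the concentration at half of the fitted maximal effect; plate controls were DMSO cells for no effect and cell-free wells for full effect; nearly all actives have a fitted effect of over 45% in size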
IP6K1 inh cnf = human IP6K1 inhibition, confirmatory | shares compounds with IP6K1 inh | recombinant IP6K1 kinase, ADP-Glo luminescence, 2 h | Potency, µM (doses to about 49 µM), inactives show at the top dose activity change, negative = inhibition, usual class: inhibitors | actives 13% (n = 1,200) | AID 1645852; further: potency means the concentration at half of the fitted maximal effect; on the % scale 0 is the no-effect control and ±100 the full control effect; nearly all actives have a fitted effect of over 65% in size
The depositor's hits bear a star; i = inactive; ? = inconclusive; . = no result shown; ! = not active in a repeat; [ ] = dose if it differs, or a comment. An excerpt weighted towards active compounds, which were near 2.8% of everything screened. Unless noted, the call rests on the fitted dose curve; in most records, active means well fitted curve in the direction sought with a large enough effect; inconclusive means small, poorly fitted or top-dose-only effect, or another doubt; inactive means no such curve, though single readings can be large; an effect the other way counts as inactive or inconclusive.

SMILES	KDM5B inh	IP6K1 inh	SNCA viab count	SNCA expr inh	IP6K1 inh cnf
Cc1ccc(CN(C)C2CCc3nn(C)c(=O)n3CC2)nc1 (configuration not stated)	i	-2	-10%	2%	.
CCN1CC2(CCN(C(=O)c3cnc4c(O)cccn4c3=O)CC2)OC1=O	32µM*	-27*	?	-11%	-6%
COCCn1c(SC)nc2c1c(=O)[nH]c(=O)n2C	i	.	.	.	.
CCCC(=O)OCOC(=O)C1=C(C)NC(C)=C(C(=O)OC)C1c1cccc(Cl)c1Cl (configuration not stated)	.	7	12%[23.9 µM]	-22%[25.6 µM]	-6%
CC(=O)NC12CC3CC(C1)CC(C(=O)NC(c1ccccc1)c1ccccc1)(C3)C2	i	.	.	.	.
Cc1ccc(CNC(=O)Cc2c(C)c3c(cc(C)c4c(C)coc43)oc2=O)cc1	i	-26*	2%	-5%	-20%
Cc1ccc(-n2[nH]c(C)c(N=Nc3cccc(-c4cccc(C(=O)O)c4)c3O)c2=O)cc1C	.	-91*	-18%	-1%	?
N#Cc1cccnc1-c1cccc(C(=O)NCCNC(=O)c2ccc(F)cc2)c1	.	4	9%	5%	.
CCC1(O)CCC12CCN(C(=O)CCc1ccc(OC)cc1)CC2 (configuration not stated)	.	1	7%	-8%	.
Cc1ccc(-c2cc3nccc(-c4cc([N+](=O)[O-])ccc4O)n3n2)cc1	?	-25*	?	?	?
Cc1oc(-c2ccccc2F)nc1Cn1c(SCc2cccc(Cl)c2)nc2ccncc21	i	7	-22%	?	.
CN(Cc1cc(C2CC2)n[nH]1)c1cc(C2CC(N)C2)nc(N)n1 (configuration not stated)	?	9	-7%	-29%	.
COc1ccc(C2Cn3nnc(C(=O)N4CCN(C(=O)CCc5ccccc5)CC4)c3CO2)cc1 (configuration not stated)	?	-25*	-4%	?	21%
CCc1nnc(NC(=O)c2nc(S(C)(=O)=O)ncc2Cl)s1	?	-35*	?	?	-10%
COc1ccc(-c2nc(-c3c(C)noc3C)cc3[nH]c(C)cc23)cn1	35µM*	-31*	-16%[87.6 µM]	48%[87.6 µM]	?
Cc1ccc2c(C(=O)NCc3ccc(Cl)cc3Cl)cnn2c1	?	-2	0%[87.6 µM]	146%[87.6 µM]	.
O=S(=O)(NCc1ccc(F)cc1)c1ccc(N2CCCCS2(=O)=O)cc1	i	-32*	3%	-17%	16%
Cc1ccc([N+](=O)[O-])cc1S(=O)(=O)N(C)/N=C/c1cnc2ccc(Br)cn12	.	-25*	?	.	?
CC(C)CNc1ccc2nncn2n1	?	-3	1%	-2%	.
CC1=NN(c2ccccc2)C(=O)C1	.	-32*	5%	-29%[25.6 µM]	-14%
CCCCCCCC(=O)[O-].CCCCCCCC(=O)[O-].[Zn+2]	.	-36*	-24%[23.9 µM]	-52%[25.6 µM]	?
N#Cc1c(O)c2c(-c3ccc(-c4ccccc4O)cc3)csc2[nH]c1=O	.	-46*	-34%	0%	?
COc1cc(Nc2ncc3c(n2)-c2ccc(Cl)cc2C(c2c(F)cccc2OC)=NC3)ccc1C(=O)O	.	-37*!	-14%	-10%	?
COc1ccc(C(CC(=O)O)NC(=O)c2ccccc2Br)cc1 (configuration not stated)	i	.	.	.	.
C[S+](=O)([O-])NCc1nnc2n1C(C(=O)NCc1ccccc1F)CC2 (configuration not stated)	.	-28*	12%	1%	-2%
SMILES	KDM5B inh	IP6K1 inh	SNCA viab count	SNCA expr inh	IP6K1 inh cnf
Cc1nnc(NC(=O)c2nc(S(=O)(=O)Cc3ccccc3)ncc2Cl)s1	?	-35*	?	?	-18%
COC1CCCN(c2cc(-c3cccnc3)nc3c(C)noc23)C1 (configuration not stated)	i	1	10%[87.6 µM]	-8%[87.6 µM]	.
CC(C)c1noc([C@@H]2C[C@@H](O)CN2Cc2ccc(N(C)C)cc2)n1	i	-6	5%[87.6 µM]	-2%[87.6 µM]	.
COc1ccc(-c2cc3nc4c(c(=O)n3[nH]2)CN(C(=O)c2ccncc2)CC4)cc1	i	0	-12%	?	.
Cc1ccc(CN(C)C(=O)Cc2c[nH]c3ccccc23)o1	i	.	.	.	.
O=[S+]1([O-])NC2(CCN(CC3CC3)CC2)COc2ccccc21	?	15	6%	-24%	.
Cc1c(O)nc(SCC(=O)Nc2ccc(Cl)cc2Cl)n(-c2ccc(F)cc2)c1=O	i	-27*	16%	-3%	?
O=C1Nc2ccc(I)cc2/C1=C/c1cc(Br)c(O)c(Br)c1	.	.	-9%	7%	2.9µM*
CC(=O)Nc1ccc(NS(=O)(=O)c2ccc(Cl)s2)cc1	i	-28*	7%	13%	-25%
CCCCN(C)C(=O)c1c(C)sc2ccn(CCC)c(=O)c12	?	-7	-3%	21%	-24%
Cc1c(C(=O)Nc2cccc(C(F)(F)F)c2)sc2nc[nH]c(=O)c12	?	-32*	-12%	53%	?
CCSc1ncc(Cl)c(C(=O)Nc2ccc(S(=O)(=O)N(C)c3ccccc3)cc2)n1	?	-12	22%	?	.
Cn1c(SCC(=O)Nc2ccccc2)nnc1-c1ccccc1	i	-34*	-7%	47%	-5%
O=C(CCc1ncc(-c2ccccc2F)o1)N1CCN(CC(=O)N2CCCCC2)CC1	i	.	.	.	.
O=C(Cc1c[nH]c2ncc(-c3cccc(Cl)c3)cc12)NCc1cccnc1	?	-27*	-14%[87.6 µM]	1%[87.6 µM]	?
CCOc1ccc(C2Cn3nnc(-c4nc(-c5ccsc5)no4)c3CO2)cc1 (configuration not stated)	25µM*	-27*	-1%	31%	-14%
CCSc1oc(-c2ccccc2)nc1S(=O)(=O)c1ccc(F)cc1	i	.	.	.	.
Cc1ccc(C(=O)N2CCC(Cc3nc(C(C)C)no3)CC2)cc1C	i	-27*	-17%	?	-8%
O=C(CSc1nc2cc3ccccc3cc2[nH]1)Nc1cccc(C(F)(F)F)c1	i[11.5 µM]	-30*	-13%	60%	-15%
Nc1cccc(-c2ccc(N3CCCCC3)nn2)c1	i	-27*	-10%	1.8µM*	?
CN1CCN(c2ccc(-c3cc4c(ccn4C)c(C(=O)NCC4CCC(=O)N4)n3)cc2)CC1 (configuration not stated)	i	-6	-6%	27%	.

Screening results: PubChem, National Center for Advancing Translational Sciences (NCATS)
